JMJD2A Tudor inh: blocks the human JMJD2A Tudor domain | O75164 | hit rate 4.4% among 390,000 | AlphaScreen JMJD2A-Tudor / H3K4me3 peptide binding | AID 504339 | Potency, µM (series often up to 114 µM), actives largely listed as inhibitors; also: nearly all actives have a fitted effect of over 50% in size
GLS inh: glutaminase GLS (human) inhibition; O94925; GLS enzymatic activity, qHTS titration; Potency, µM (titrated, usually from 45.5 µM), most hits filed as inhibitors; hit rate 0.21% among 410,000; AID 624170
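Read-out is an Amplex red fluorescence increase coupled through glutamate oxidase and HRP, measured before and after 30 min room-temperature incubation. hKGA is in 45 mM KH2PO4 (pH 8.2) with 0.02% Tween-20; glutamine added as 1mM solution.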
HP1b binding inh: inhibitors of HP1-beta chromodomain binding to methylated histone tails | P83916 | AlphaScreen HP1-beta / biotin-H3K9me3 peptide binding | Potency, µM (series often up to 114 µM), usual class: inhibitors | hit rate 0.56% among 390,000 | AID 540317; also: nearly all actives have a fitted effect of over 70% in size
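AlphaScreen: HP1-beta (50 nM) preformed 30 min with biotin-H3(1-18)K9me3 peptide (50 nM) in PBS pH 7.4, 0.01% Tween-20. Compound added for 30 min at RT, then streptavidin donor/nickel chelate acceptor beads (10 ug/mL) for 30 min.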
BAZ2B block: blocks human BAZ2B. AlphaScreen BAZ2B-H3K14Ac peptide displacement. Potency, µM (top dose mostly 114 µM), most hits filed as inhibitors. Q9UIF8. hit rate 4.4% among 360,000; also: nearly all actives have a fitted effect of over 60% in size
Target sequence (Q9UIF8 whole entry, looked up): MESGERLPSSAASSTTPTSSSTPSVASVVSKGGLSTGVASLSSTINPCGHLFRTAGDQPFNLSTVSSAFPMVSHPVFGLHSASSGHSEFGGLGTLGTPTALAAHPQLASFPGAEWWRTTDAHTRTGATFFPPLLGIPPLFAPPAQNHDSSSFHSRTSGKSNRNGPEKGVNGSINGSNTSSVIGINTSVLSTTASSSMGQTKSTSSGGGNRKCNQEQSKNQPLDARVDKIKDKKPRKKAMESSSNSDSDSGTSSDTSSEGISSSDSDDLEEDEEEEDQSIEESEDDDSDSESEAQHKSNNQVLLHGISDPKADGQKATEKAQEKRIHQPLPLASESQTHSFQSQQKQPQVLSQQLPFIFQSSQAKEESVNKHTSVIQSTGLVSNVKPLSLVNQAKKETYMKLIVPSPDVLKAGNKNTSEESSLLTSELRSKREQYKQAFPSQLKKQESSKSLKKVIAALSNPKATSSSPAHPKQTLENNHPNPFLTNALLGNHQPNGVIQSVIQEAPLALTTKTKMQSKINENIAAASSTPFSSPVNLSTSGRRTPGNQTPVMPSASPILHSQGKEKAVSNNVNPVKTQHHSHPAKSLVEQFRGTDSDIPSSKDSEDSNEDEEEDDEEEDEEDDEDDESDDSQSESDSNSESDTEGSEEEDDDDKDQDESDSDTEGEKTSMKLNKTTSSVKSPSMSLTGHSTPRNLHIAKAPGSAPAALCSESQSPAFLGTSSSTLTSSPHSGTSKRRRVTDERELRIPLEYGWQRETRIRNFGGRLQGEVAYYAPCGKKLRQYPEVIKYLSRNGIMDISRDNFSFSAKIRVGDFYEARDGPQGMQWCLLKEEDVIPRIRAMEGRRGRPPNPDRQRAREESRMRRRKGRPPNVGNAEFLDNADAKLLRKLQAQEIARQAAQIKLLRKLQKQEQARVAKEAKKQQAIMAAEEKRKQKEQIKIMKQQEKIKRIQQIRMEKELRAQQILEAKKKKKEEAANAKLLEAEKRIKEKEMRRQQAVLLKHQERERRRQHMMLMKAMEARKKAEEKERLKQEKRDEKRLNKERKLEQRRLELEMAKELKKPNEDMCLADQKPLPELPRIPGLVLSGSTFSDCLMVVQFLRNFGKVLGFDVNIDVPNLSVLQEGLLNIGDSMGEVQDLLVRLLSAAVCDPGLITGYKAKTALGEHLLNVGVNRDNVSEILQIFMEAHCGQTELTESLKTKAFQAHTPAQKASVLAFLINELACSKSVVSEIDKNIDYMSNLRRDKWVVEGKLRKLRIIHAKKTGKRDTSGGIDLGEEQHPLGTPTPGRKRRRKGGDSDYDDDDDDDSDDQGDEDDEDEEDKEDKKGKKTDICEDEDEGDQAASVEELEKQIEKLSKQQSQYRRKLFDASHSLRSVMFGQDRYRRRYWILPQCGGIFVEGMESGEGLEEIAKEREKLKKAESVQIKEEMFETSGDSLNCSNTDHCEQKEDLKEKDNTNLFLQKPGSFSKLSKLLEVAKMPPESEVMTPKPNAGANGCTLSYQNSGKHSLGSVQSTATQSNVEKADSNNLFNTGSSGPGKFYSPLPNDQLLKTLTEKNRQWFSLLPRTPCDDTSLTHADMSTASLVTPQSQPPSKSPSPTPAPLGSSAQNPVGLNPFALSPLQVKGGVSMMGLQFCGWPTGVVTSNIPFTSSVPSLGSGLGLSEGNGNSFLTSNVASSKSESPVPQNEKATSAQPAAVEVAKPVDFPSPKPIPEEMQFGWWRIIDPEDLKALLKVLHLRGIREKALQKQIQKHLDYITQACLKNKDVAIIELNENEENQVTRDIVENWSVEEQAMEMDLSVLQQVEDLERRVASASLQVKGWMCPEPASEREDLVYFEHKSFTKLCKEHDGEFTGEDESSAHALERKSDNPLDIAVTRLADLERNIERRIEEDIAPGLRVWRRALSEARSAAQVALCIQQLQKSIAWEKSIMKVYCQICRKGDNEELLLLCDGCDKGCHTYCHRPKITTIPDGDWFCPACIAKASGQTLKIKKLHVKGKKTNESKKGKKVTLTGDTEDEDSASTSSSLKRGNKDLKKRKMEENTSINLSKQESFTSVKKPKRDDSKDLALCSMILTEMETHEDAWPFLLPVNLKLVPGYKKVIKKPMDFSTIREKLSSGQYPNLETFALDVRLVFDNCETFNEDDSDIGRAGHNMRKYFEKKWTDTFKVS
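Complex of BAZ2B and biotin-H3K14Ac (50 nM apiece) forms over 30 min at RT, then faces library compounds up to 110 uM for another 30 min; AlphaScreen beads added, 20 min dark incubation, luminescence read.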
G9a inh: blocks human histone lysine methyltransferase G9a; G9a H3K9 monomethylation, AlphaScreen, 2 h; Potency, µM (top dose mostly 102 µM), usual class: inhibitors; hit rate 8.8% among 350,000; AID 504332; also: nearly all actives have a fitted effect of over 75% in size
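Using a bead-based AlphaScreen, monomethylated H3K9 product from 2 h room-temperature reactions (G9a 20 nM, peptide 500 nM, SAM 20 uM) was detected with 0.5 ug/mL rabbit anti-H3K9me1 antibody.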
A number is an active result; – = inactive; ? = inconclusive; · = no result shown; ! = not active in a repeat; [ ] = dose if it differs, or a comment. Hits are enriched below; roughly 10% of the tested compounds scored in any of these assays. Calls follow the shape of the dose curve; as a rule, active = well fitted curve in the direction sought with a large enough effect; inconclusive = small, poorly fitted or top-dose-only effect, or another doubt; inactive = no such curve, though single readings can be large; an effect the other way counts as inactive or inconclusive.

SMILES	JMJD2A Tudor inh	GLS inh	HP1b binding inh	BAZ2B block	G9a inh
C[C@@H]1NC(=O)[C@H](CCC(=O)O)NC(=O)c2cc([N+](=O)[O-])cc(F)c2NCCC[C@@H](C(N)=O)NC1=O	–	–	–	–	79µM
COc1ccc(NC(=O)CN2C(=O)/C(=C3\SC(=S)N(CCC(=O)O)C3=O)c3ccccc32)cc1	?	–	–	–	–
CCc1c(O)nc(SCC(=O)N(CC)CC)[nH]c1=O	–	–	–	–	–
COc1ccc(-c2cnc(SCC(=O)Nc3cc(C)on3)n2Cc2ccco2)cc1	50.1µM	–	?	44.7µM	?
COc1ccccc1NC(=O)C(C)N(C)CC(=O)Nc1cccc2ccccc12 (stereo unspecified)	–	–	–	·	·
C=C1CCN(C(Cc2ccccc2)C(=O)NCc2ccccc2)S(=O)(=O)c2ccccc21 (stereo unspecified)	–	·	–	·	·
COc1ccc(C(C)(C)C)cc1NC(=O)CNc1cccc2ccccc12	45µM	–	?	?	?
CCOC(=O)c1c(-c2ccc(-c3ccccc3)cc2)csc1NC(=O)CNCCN(C)C	35µM	–	–	?	50µM
Cc1ccc(C(=O)Nc2ncn[nH]2)cc1	?	–	–	50µM	?
Clc1ccccc1CSc1nc2ccncc2[nH]1	–	–	–	–	45µM
C(#Cc1ccccc1)CN1CCCCC1	–	–	–	–	–[0.501 µM]
COc1cc2c(cc1OC)/C(=C/C(=O)c1ccccc1F)NCC2	?	–	?	?	56µM
CC1(C)COC(c2cccc(C3=NC(C)(C)CO3)n2)=N1	20µM	–	–	–	–
CCOc1ccccc1-n1nnnc1SCC(=O)N(C)C1CCS(=O)(=O)C1 (stereo unspecified)	·	–	·	·	·
Oc1ccc(/C=N/N(Cc2ccccc2)c2ccccc2)c(O)c1O	56µM	?	?	28µM	28µM
CCOc1ccc(-c2csc(NC(=O)c3cccc(N4C(=O)CCC4=O)c3)n2)cc1	–	–	–	–	–
O=C(CSc1nn(-c2ccc(F)cc2)c(=S)s1)N1CCN(C(=O)c2ccco2)CC1	–	–	–	–	–
CCOC(=O)C1CCCN(c2cc(NCCCO)c([N+](=O)[O-])c3nonc23)C1 (stereo unspecified)	·	·	·	–	–
CC(=O)/C=C\c1ccccc1OC(=O)c1cc2ccccc2oc1=O	–	–	–	–	·
Fc1ccccc1N1CCN(CC2CCCCC2)CC1	20µM	–	?	79µM	–[0.501 µM]
CCn1c(CCNC(=O)c2ccc(OC)cc2)nnc1SCc1ccc(Cl)cc1Cl	–	–	–	–	–
COCCn1c(-c2ccc(OC)cc2)nc2oc3cc(OC)ccc3c(=O)c2c1=O	–	–	–	–	–[12.7 µM]
CCO/C=C1/C(=O)N(c2ccc(OC)cc2)C(=O)c2ccccc21	–	–	–	–	25µM
Cc1cc(C(=O)COC(=O)C(C)NC(N)=O)c(C)n1Cc1ccco1 (stereo unspecified)	?	–	–	?	–
Cc1ccc(NC(=O)c2noc3c2CCCCC3)cc1	–	–	–	–	–
SMILES	JMJD2A Tudor inh	GLS inh	HP1b binding inh	BAZ2B block	G9a inh
O=C(/C=C/c1ccc(Br)cc1)NC(=S)N1CCOCC1	–	–	–	–	71µM
O=C(NCc1ccco1)c1cc([N+](=O)[O-])ccc1N1CCOCC1	–	–	–	79.4µM	10µM
Cc1c(CN(C)C)c2c(n1Cc1ccccc1)C(=O)c1ccc(Br)cc1-2	39.8µM	–	?	22.4µM	17.8µM
CCn1nnc(-c2ccccc2NC(=O)c2ccc(-n3cnnn3)cc2)n1	–	–	–	–	?
CCc1nc2oc3cc(OC)ccc3c(=O)c2c(=O)n1Cc1ccco1	?	–	–	56µM	32µM
CCc1ccc2c(CN3CCC(C(=O)OC)CC3)cc(=O)oc2c1	–	–	–	–	50µM
O=C(/C=C/c1ccc(Br)o1)Nc1nnc(C2CC2)s1	·	·	·	–	56µM
CCOC(=O)c1c(NC(=O)CN2CCN(C(=O)c3ccco3)CC2)sc(C)c1C	–	–	–	–	–
Cc1ccc(OCC(=O)Nc2ccc(C(N)=O)cc2)cc1	–	–	–	–	–
O=C(/C=C/c1ccco1)Nc1cccnc1	–	–	–	–	·
COc1cccc(-c2nnc3sc(-c4ccccn4)nn23)c1	–[11.4 µM]	–	?	·	–
O=C(c1ccc(Cn2cc(Cl)c([N+](=O)[O-])n2)cc1)N1CCN(Cc2ccccc2)CC1	–	–	–	–	50.1µM
Cc1ccc(C(=O)N(CCCN(C)C)c2nc3ccc(Cl)cc3s2)cc1C	?	–	–	·	71µM
O=C(O)c1cccc(-n2c(/C=C/c3cccc([N+](=O)[O-])c3)nc3ccccc3c2=O)c1	–	–	–	–	–[0.501 µM]
C[N+]12CCCCC1[C@@H](CO)CCC2 (stereo partly specified)	–	–	–	–	50.1µM
CCc1nc(SCC(=O)Nc2cccc(C(F)(F)F)c2)c2c(=O)n(C)c(=O)n(C)c2n1	–	–	–	–	–
O=C(NN1C(=O)/C(=C\c2cccnc2)SC1=S)C(c1ccccc1)c1ccccc1	?	–	?	–	32µM
CC(=O)NC(CC(=O)NCCc1ccccc1)c1ccccc1 (stereo unspecified)	–	–	–	–	–
CCOc1ccc(S(=O)(=O)NCCC(=O)N(C)Cc2ccc(C)o2)cc1	–	–	–	–	–[0.501 µM]
CCc1cc2c(NC(Cc3c[nH]c4ccccc34)C(=O)O)nc(C)nc2s1 (stereo unspecified)	–	–	–	–	–
CCOc1ccc2nc(NC(=O)c3ccco3)sc2c1	–	–	–	?	·
CCn1c(SCC(=O)N/N=C/C=C/c2ccco2)nnc1-c1ccc(OC)cc1	–	–	–	?	35µM
CCN(CC)c1ccc(/C=C/c2nc3ccccc3s2)cc1	·	·	·	–	–
O=C1CC(=O)c2c1cccc2[N+](=O)[O-]	·	·	·	50µM	10µM
CC(=O)N1CCc2cc(C(=O)CN3CCC(C)CC3)ccc21	–	–	–	–	18µM
Cc1cccc(N2CCN(C(=O)COc3cccc4c3OC(C)(C)C4)CC2)c1C	–	–	–	–	44.7µM
Cc1cccc(OCC(=O)Nc2ccc3c(c2)nc(CN2CCCCC2)n3C)c1	89µM!	–	–	?	32µM
CC(=O)c1ccc(Nc2nc3ccccc3nc2NS(=O)(=O)c2cccs2)cc1	–	–	–	–	–
CCCN1C(=O)C(NC(C)=O)c2ccccc21 (stereo unspecified)	–	–	–	–	40µM
Cc1cc2nnc(SCC(=O)Nc3cccc(S(=O)(=O)N4CCOCC4)c3)n2c2ccccc12	–	–	–	–	50µM

Screening results from PubChem.
